From PubChem BioAssay (EPA / NIEHS)
Calls of active or inactive are those of the source. The calls were made as follows: active = hit-call score of the fitted dose curve at least 0.9, where 1 is the maximum; inactive = score below 0.9.

Tests used:
Settings in all cases: mRNA level, 48 h; actives raise or lower the signal
[1] = read-out: Broad substrate specificity ATP-binding cassette transporter ABCG2 (Homo sapiens) (UniProt Q9UNQ0); assay: LTEA_HepaRG_ABCG2: Life Technologies and Expression Analysis (LTEA) Assay for ABC Transporter (ABCG2) using HepaRG (AID 2283465)
Procedure, shortened: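 Differentiated HepaRG cells in serum-free induction medium were exposed for 48 h, in duplicate, to eight half-log concentrations up to 100 uM in 0.5% DMSO. ABCG2 mRNA was measured by TaqMan qRT-PCR, normalized to ACTB, GAPDH and POLR2A, and fitted bidirectionally versus DMSO.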

[2] = read-out: ATP-citrate lyase (ACLY), ACLY (gene 47); assay: LTEA_HepaRG_ACLY: Life Technologies and Expression Analysis (LTEA) Assay for ATP-citrate lyase (ACLY) using HepaRG (AID 2283466)
Procedure, shortened: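 Differentiated human HepaRG cells in serum-free induction medium exposed 48 h, in duplicate, to eight half-log concentrations from 100 uM top in 0.5% DMSO; ACLY mRNA measured by qRT-PCR, normalized to ACTB, GAPDH, POLR2A, fitted bidirectionally versus DMSO.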

[3] = read-out: Peroxisomal acyl-coenzyme A oxidase 1 (ACOX1) gene, ACOX1 (gene 51); assay: LTEA_HepaRG_ACOX1: Life Technologies and Expression Analysis (LTEA) Assay for Peroxisomal acyl-coenzyme A oxidase 1 (ACOX1) gene using HepaRG (AID 2283467)
Procedure, shortened: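 Differentiated human HepaRG cells were exposed in duplicate for 48 h in serum-free induction medium to eight half-log concentrations up to 100 uM in 0.5% DMSO. ACOX1 mRNA was then quantified by TaqMan qRT-PCR, normalized to ACTB, GAPDH and POLR2A.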

[4] = read-out: Bcl-2 (BAD) gene, BAD (gene 572); assay: LTEA_HepaRG_BAD: Life Technologies and Expression Analysis (LTEA) Assay for Bcl-2 (BAD) gene using HepaRG (AID 2283469)
Procedure, shortened: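 Differentiated human HepaRG cells in serum-free induction medium were exposed in duplicate for 48 h to eight concentrations (top 100 uM, half-log steps, 0.5% DMSO). BAD mRNA was quantified by qRT-PCR normalised to ACTB, GAPDH and POLR2A, with bidirectional fitting versus DMSO.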

[5] = read-out: Bcl-2 (BAX) gene, BAX (gene 581); assay: LTEA_HepaRG_BAX: Life Technologies and Expression Analysis (LTEA) Assay for Bcl-2 (BAX) gene using HepaRG (AID 2283470)
Procedure, shortened: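 Differentiated HepaRG cells exposed 48 h in serum-free induction medium, eight half-log concentrations from 100 uM, in duplicate, 0.5% DMSO vehicle. BAX mRNA by TaqMan qRT-PCR, normalised to ACTB, GAPDH and POLR2A.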

[6] = read-out: adenosine kinase (ADK) gene, ADK (gene 132); assay: LTEA_HepaRG_ADK: Life Technologies and Expression Analysis (LTEA) Assay for adenosine kinase (ADK) gene using HepaRG (AID 2283471)
Procedure, shortened: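 Read-out is ADK transcript level measured by qRT-PCR and normalised to three housekeeping genes. Cells are human HepaRG, dosed for 48 h at up to 100 uM in 0.5% DMSO. Gain or loss of signal is fitted against DMSO controls.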

[7] = read-out: Alpha-fetoprotein (AFP) gene, AFP (gene 174); assay: LTEA_HepaRG_AFP: Life Technologies and Expression Analysis (LTEA) Assay for Alpha-fetoprotein (AFP) gene using HepaRG (AID 2283472)
Procedure, shortened: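 Differentiated human HepaRG cells exposed 48 h in serum-free induction medium, 8-point half-log series from 100 uM in 0.5% DMSO, duplicate. AFP mRNA by qRT-PCR, normalized to ACTB, GAPDH, POLR2A; bidirectional fit vs DMSO.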

BCL2L11 (gene 10018) = assay: LTEA_HepaRG_BCL2L11: Life Technologies and Expression Analysis (LTEA) Assay for Bcl-2 (BCL2L11) gene using HepaRG (AID 2283473)
Procedure, shortened: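 Differentiated human HepaRG cells were exposed 48 h in serum-free induction medium to eight half-log concentrations up to 100 uM in 0.5% DMSO, in duplicate. BCL2L11 mRNA was quantified by TaqMan qRT-PCR, normalized to ACTB, GAPDH and POLR2A; induction or repression fitted versus DMSO.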

[8] = read-out: Apolipoprotein A-V (APOA5) gene, APOA5 (gene 116519); assay: LTEA_HepaRG_APOA5: Life Technologies and Expression Analysis (LTEA) Assay for Apolipoprotein A-V (APOA5) gene using HepaRG (AID 2283474)
Procedure, shortened: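 Differentiated HepaRG cells in serum-free induction medium, exposed 48 h in duplicate to eight half-log concentrations topping at 100 uM (0.5% DMSO). APOA5 mRNA by Fluidigm TaqMan qRT-PCR, normalized to ACTB, GAPDH and POLR2A; bidirectional fit versus DMSO.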

[9] = read-out: Apoptosis regulator Bcl-2 (Homo sapiens) (UniProt P10415); assay: LTEA_HepaRG_BCL2: Life Technologies and Expression Analysis (LTEA) Assay for Bcl-2 gene using HepaRG (AID 2283475)
Procedure, shortened: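 Differentiated human HepaRG cells in serum-free induction medium exposed 48 h, in duplicate, to 8-point half-log series from 100 uM in 0.5% DMSO. BCL2 mRNA by qRT-PCR (TaqMan/Fluidigm), normalized to ACTB, GAPDH, POLR2A; bidirectional fit against DMSO.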

[10] = read-out: Bcl-2 (BID) gene, BID (gene 637); assay: LTEA_HepaRG_BID: Life Technologies and Expression Analysis (LTEA) Assay for Bcl-2 (BID) gene using HepaRG (AID 2283476)
Procedure, shortened: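 Gene expression by qRT-PCR in HepaRG cells after 48 h exposure, duplicate wells, eight half-log concentrations topping at 100 uM in 0.5% DMSO. Normalized to ACTB, GAPDH, POLR2A; bidirectional fitting relative to DMSO.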

Caspase-3 (Homo sapiens) = Caspase-3 (Homo sapiens) (UniProt P42574); assay: LTEA_HepaRG_CASP3: Life Technologies and Expression Analysis (LTEA) Assay for cysteine-aspartic acid protease (CASP3) using HepaRG (AID 2283477)
Procedure, shortened: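 Differentiated HepaRG cells, plated 48 h, were treated in duplicate in serum-free induction medium for 48 h with eight half-log concentrations up to 100 uM in 0.5% DMSO. CASP3 mRNA measured by qRT-PCR, normalized to ACTB, GAPDH, POLR2A.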

[11] = read-out: Cytochrome P450 (CYP1A2), CYP1A2 (gene 1544); assay: LTEA_HepaRG_CYP1A2: Life Technologies and Expression Analysis (LTEA) Assay for Cytochrome P450 (CYP1A2) using HepaRG (AID 2283479)
Procedure, shortened: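 Differentiated human HepaRG cells in serum-free induction medium exposed 48 hours in duplicate to 8 half-log concentrations from 100 uM, 0.5% DMSO. CYP1A2 mRNA quantified by qRT-PCR, normalized to ACTB, GAPDH and POLR2A; bidirectional fitting versus DMSO.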

[12] = read-out: cysteine-aspartic acid protease (CASP8), CASP8 (gene 841); assay: LTEA_HepaRG_CASP8: Life Technologies and Expression Analysis (LTEA) Assay for cysteine-aspartic acid protease (CASP8) using HepaRG (AID 2283480)
Procedure, shortened: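 Differentiated human HepaRG cells, plated 48 h then switched to serum-free induction medium, were exposed in duplicate for 48 h to 8 half-log concentrations up to 100 uM in 0.5% DMSO. CASP8 mRNA was quantified by qRT-PCR, normalized to ACTB/GAPDH/POLR2A.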

[13] = read-out: Cytochrome P450 (CYP2B6), CYP2B6 (gene 1555); assay: LTEA_HepaRG_CYP2B6: Life Technologies and Expression Analysis (LTEA) Assay for Cytochrome P450 (CYP2B6) using HepaRG (AID 2283481)
Procedure, shortened: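 Differentiated human HepaRG cells in serum-free induction medium, dosed in duplicate for 48 h over 8 half-log concentrations topping at 100 uM (0.5% DMSO). CYP2B6 mRNA measured by TaqMan qRT-PCR, normalized to ACTB, GAPDH, POLR2A; bidirectional fit versus DMSO.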

CYP2C8 (gene 1558) = assay: LTEA_HepaRG_CYP2C8: Life Technologies and Expression Analysis (LTEA) Assay for CYP2C8 using HepaRG (AID 2283483)
Procedure, shortened: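 Differentiated human HepaRG cells were exposed for 48 h in serum-free induction medium to eight half-log concentrations up to 100 uM in 0.5% DMSO, in duplicate. CYP2C8 mRNA was measured by TaqMan qRT-PCR, normalized to ACTB, GAPDH and POLR2A, and fitted bidirectionally against DMSO.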

[14] = read-out: Cytochrome P450 (CYP24A1), CYP24A1 (gene 1591); assay: LTEA_HepaRG_CYP24A1: Life Technologies and Expression Analysis (LTEA) Assay for Cytochrome P450 (CYP24A1) using HepaRG (AID 2283478)
Procedure, shortened: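 HepaRG cells plated 48 h, then exposed in duplicate in serum-free induction medium for 48 h to 8-point half-log series from 100 uM in 0.5% DMSO. CYP24A1 mRNA by Fluidigm qRT-PCR, normalized to ACTB, GAPDH, POLR2A; bidirectional fit versus DMSO.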

[15] = read-out: Cytochrome P450 2C19 (Homo sapiens) (UniProt P33261); assay: LTEA_HepaRG_CYP2C19: Life Technologies and Expression Analysis (LTEA) Assay for CYP2C19 using HepaRG (AID 2283482)
Procedure, shortened: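 Differentiated HepaRG cells in serum-free induction medium exposed 48 h in duplicate, 8 concentrations from 100 uM by half-log steps in 0.5% DMSO. CYP2C19 mRNA measured by TaqMan qRT-PCR, normalized to ACTB, GAPDH, POLR2A. Bidirectional fit versus DMSO.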

[16] = read-out: Alkaline Phosphatase, Placental (ALPP) gene, ALPP (gene 250); assay: LTEA_HepaRG_ALPP: Life Technologies and Expression Analysis (LTEA) Assay for Alkaline Phosphatase, Placental (ALPP) gene using HepaRG (AID 2283468)
Procedure, shortened: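 HepaRG cells plated 48 h, then exposed in duplicate for 48 h in serum-free induction medium to 8-point half-log series from 100 uM in 0.5% DMSO. ALPP mRNA by TaqMan qRT-PCR, normalized to ACTB/GAPDH/POLR2A; bidirectional fit versus DMSO.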

Measured: AC50

Chain of Broad substrate specificity ATP-binding cassette transporter ABCG2 (Homo sapiens) (Q9UNQ0 whole entry, looked up): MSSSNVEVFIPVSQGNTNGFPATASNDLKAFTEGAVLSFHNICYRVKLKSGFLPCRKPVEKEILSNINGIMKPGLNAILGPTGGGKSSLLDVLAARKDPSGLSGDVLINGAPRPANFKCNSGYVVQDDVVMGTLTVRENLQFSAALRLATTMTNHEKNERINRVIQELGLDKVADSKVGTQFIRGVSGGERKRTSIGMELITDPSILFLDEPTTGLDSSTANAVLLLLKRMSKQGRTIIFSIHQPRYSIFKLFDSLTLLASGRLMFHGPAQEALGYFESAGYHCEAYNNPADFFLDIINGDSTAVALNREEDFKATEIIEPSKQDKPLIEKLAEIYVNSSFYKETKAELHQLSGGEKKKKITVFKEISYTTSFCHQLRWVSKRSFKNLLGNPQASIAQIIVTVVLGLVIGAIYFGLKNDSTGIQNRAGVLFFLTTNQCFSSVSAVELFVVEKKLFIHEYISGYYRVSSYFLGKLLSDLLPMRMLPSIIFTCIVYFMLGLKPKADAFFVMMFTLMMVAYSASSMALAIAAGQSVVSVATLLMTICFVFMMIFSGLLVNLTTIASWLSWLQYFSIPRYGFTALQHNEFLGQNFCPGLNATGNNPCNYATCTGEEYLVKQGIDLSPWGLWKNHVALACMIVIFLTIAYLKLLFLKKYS
Chain of Caspase-3 (Homo sapiens) (P42574 whole entry, looked up): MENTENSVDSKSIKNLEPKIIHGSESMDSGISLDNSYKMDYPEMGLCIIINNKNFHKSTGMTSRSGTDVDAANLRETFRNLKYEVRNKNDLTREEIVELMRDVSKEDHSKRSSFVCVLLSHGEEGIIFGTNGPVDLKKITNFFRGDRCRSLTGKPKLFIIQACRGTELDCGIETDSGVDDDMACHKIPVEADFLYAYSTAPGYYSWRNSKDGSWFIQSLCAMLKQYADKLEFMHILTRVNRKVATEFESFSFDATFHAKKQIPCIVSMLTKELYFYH
Chain of Cytochrome P450 2C19 (Homo sapiens) (P33261 whole entry, looked up): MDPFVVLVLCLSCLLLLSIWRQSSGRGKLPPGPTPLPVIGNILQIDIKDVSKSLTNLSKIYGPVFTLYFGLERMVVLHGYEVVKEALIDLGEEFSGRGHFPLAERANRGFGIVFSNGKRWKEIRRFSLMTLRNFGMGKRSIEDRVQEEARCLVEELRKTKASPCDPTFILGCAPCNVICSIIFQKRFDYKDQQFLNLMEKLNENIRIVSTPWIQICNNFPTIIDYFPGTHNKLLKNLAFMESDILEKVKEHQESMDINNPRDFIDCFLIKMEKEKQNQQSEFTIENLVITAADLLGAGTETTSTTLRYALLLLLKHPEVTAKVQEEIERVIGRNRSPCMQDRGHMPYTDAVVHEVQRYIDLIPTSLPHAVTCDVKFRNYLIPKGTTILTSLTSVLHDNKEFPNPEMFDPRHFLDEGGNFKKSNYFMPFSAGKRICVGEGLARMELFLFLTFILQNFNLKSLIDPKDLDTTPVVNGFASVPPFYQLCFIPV
Chain of Apoptosis regulator Bcl-2 (Homo sapiens) (P10415 whole entry, looked up): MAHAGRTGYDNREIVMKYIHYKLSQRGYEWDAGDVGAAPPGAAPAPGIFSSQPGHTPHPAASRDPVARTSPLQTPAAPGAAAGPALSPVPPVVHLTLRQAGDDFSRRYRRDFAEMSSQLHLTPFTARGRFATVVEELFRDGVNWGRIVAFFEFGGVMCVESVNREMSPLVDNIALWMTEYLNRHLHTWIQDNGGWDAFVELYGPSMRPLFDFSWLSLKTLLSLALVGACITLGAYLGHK

CC(=O)N1CCN(c2ccc(OC[C@H]3CO[C@](Cn4ccnc4)(c4ccc(Cl)cc4Cl)O3)cc2)CC1
active: [1] 4.05 µM | [2] 1.23 µM | [3] 18.1 µM | [5] 11.8 µM | [6] 65 µM | [7] 19.1 µM | [8] 17.8 µM | [9] 11.5 µM | [11] 26 µM | [12] 82.8 µM | [13] 12.7 µM | CYP2C8 (gene 1558) 22.9 µM
inactive: [4] | BCL2L11 (gene 10018) | [10] | Caspase-3 (Homo sapiens)

CCN(Cc1cccnc1)C(=O)c1cccc(Cl)c1[C@]1(C)C(=O)N(Cc2ccc(OC)cc2OC)c2ccc(Cl)cc21
inactive: [4] | [6] | BCL2L11 (gene 10018) | Caspase-3 (Homo sapiens) | [14]
active: [1] 6.56 µM | [2] 16.9 µM | [3] 18.2 µM | [5] 24.7 µM | [7] 19.4 µM | [8] 11.4 µM | [9] 11.4 µM | [11] 22.2 µM | [12] 12.5 µM | [13] 25.8 µM | [15] 26.1 µM | CYP2C8 (gene 1558) 25.8 µM

Cc1oc2c(NC(=O)c3c(Cl)cccc3Cl)cccc2c1C(C)(C)O
inactive: [1] | [4] | [6] | BCL2L11 (gene 10018) | [10] | Caspase-3 (Homo sapiens) | [14] | [12]
active: [2] 29.6 µM | [3] 30 µM | [16] 50 µM | [5] 85.9 µM | [7] 15.8 µM | [8] 50.7 µM | [9] 55.3 µM | [11] 12.7 µM | [13] 32.8 µM | [15] 33.5 µM | CYP2C8 (gene 1558) 35.8 µM

COCC(C)OCC(C)OCC(C)O (stereo not given)
active: [13] 25.8 µM
not listed: [10] | [16]
inactive: all other assays above

NCc1cccc(C2CCN(C(=O)c3ccc(C#Cc4ccccc4F)o3)CC2)c1
active: [7] 83.7 µM | BCL2L11 (gene 10018) 83.1 µM | [8] 80.5 µM | [10] 79.9 µM | [11] 90 µM | [12] 78 µM | [13] 83 µM | [15] 89.3 µM | CYP2C8 (gene 1558) 94 µM
not listed: [16]
inactive: all other assays above

CCN(CC)C(=O)c1cc(S(=O)(=O)Cc2ccccc2)c(N2CCC(c3ccccc3)CC2)cc1N(CC)CCN(C)C
inactive: [1] | [4] | [5] | [7] | [9] | [10] | [14]
active: [2] 4.57 µM | [3] 32.7 µM | [16] 31.5 µM | BCL2L11 (gene 10018) 25.7 µM | [8] 29.2 µM | Caspase-3 (Homo sapiens) 30.6 µM | [11] 6.01 µM | [12] 30.8 µM | [13] 5.04 µM | [15] 4.25 µM | CYP2C8 (gene 1558) 4.92 µM
